Source: PubChem BioAssay (National Center for Advancing Translational Sciences (NCATS))
A selection: hits, their analogues and other compounds. The true share with any hit is near 8.9%.
NPSR antagonist: antagonists of human neuropeptide S receptor cAMP signaling | CHO-NPSR cells, cAMP TR-FRET, antagonist mode | Potency, µM (doses to about 38.3 µM), for inactives: at the highest dose activity change, negative = inhibition, hits mostly inhibitors | hit rate 1% among 220,000 | AID 1461; note: potency is the fitted concentration of half-maximal effect; nearly all actives have a fitted effect of over 50% in size
IMPase inh: membrane-permeable compound that blocks inositol monophosphatase. CHO-M1 cells, IP1 accumulation, HTRF TR-FRET ratio. inhibition (IP1 accumulation), % at 46.1 µM. P97697. 120,000 tested, under 10 active; active = well fitted curve in the direction sought with a large enough effect in the signal ratio, not every such curve was filed as active; inconclusive = small, poorly fitted or top-dose-only effect, or a change in a side signal; inactive = no such curve, though single readings can be large or run the other way; the % refers to the signal ratio;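 note: cells stimulated with carbachol in lithium chloride buffer; plate controls were DMSO basal wells for no effect and reference inhibitor wells for full effect; higher means more IMPase inhibition seen as more IP1 and lower FRET ratio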
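CHO-M1, 2000 cells/well, cultured 16–30 h; cpd up to 46 uM; carbachol (50 uM solution, stimulation buffer w/ 50 mM LiCl, pH 7.4), 30 min 37C; IP-One TR-FRET, 10 min RT; Ex 320/Em 665, 620; Hill-fit AC50.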
ALDH1A1 inh: inhibitors of human aldehyde dehydrogenase 1A1 | P00352 | Purified ALDH1A1, NADH fluorescence, propionaldehyde substrate | Potency, µM (series often up to 75.3 µM), inactives show at the top dose activity, negative = inhibition, most hits filed as inhibitors | hit rate 7.3% among 220,000; active = well fitted inhibition curve with a large enough effect, not every such curve was filed as active; inconclusive = small, poorly fitted or top-dose-only effect, or another doubt; inactive = no such curve, though single readings can be large or run the other way;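 note: potency is the fitted concentration of half-maximal effect; plate controls were no enzyme wells and a reference inhibitor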
HPGD inh: inhibitors of human 15-hydroxyprostaglandin dehydrogenase (HPGD); P15428; purified HPGD, NADH fluorescence kinetic, PGE2 substrate; Potency, µM, for inactives: at the highest dose activity change, negative = inhibition, actives largely listed as inhibitors; hit rate 4.3% among 150,000; AID 894; active = well fitted inhibition curve with a large enough effect, not every such curve was filed as active; inconclusive = small, poorly fitted or top-dose-only effect, or another doubt; inactive = no such curve, though single readings can be large or run the other way; note: potency is the fitted concentration of half-maximal effect
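NADH formation kinetics: reaction with 30 uM PGE2 and 1 mM NAD+ (final), 20 nM enzyme, Tris-HCl pH 8 with Tween 20, after 15 min compound preincubation at room temperature. Fluorescence change, last versus first of five reads.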
ALOX12 inhib: inhibitors of human 12-lipoxygenase (ALOX12) | Potency, µM (top dose mostly 57.1 µM), inactives show at the top dose activity change, negative = inhibition, actives largely listed as inhibitors | hit rate 0.12% among 150,000 | purified 12-hLO, xylenol orange hydroperoxide absorbance; note: potency is the fitted concentration of half-maximal effect; nearly all actives have a fitted effect of over 55% in size
Target sequence (P18054 whole entry, looked up): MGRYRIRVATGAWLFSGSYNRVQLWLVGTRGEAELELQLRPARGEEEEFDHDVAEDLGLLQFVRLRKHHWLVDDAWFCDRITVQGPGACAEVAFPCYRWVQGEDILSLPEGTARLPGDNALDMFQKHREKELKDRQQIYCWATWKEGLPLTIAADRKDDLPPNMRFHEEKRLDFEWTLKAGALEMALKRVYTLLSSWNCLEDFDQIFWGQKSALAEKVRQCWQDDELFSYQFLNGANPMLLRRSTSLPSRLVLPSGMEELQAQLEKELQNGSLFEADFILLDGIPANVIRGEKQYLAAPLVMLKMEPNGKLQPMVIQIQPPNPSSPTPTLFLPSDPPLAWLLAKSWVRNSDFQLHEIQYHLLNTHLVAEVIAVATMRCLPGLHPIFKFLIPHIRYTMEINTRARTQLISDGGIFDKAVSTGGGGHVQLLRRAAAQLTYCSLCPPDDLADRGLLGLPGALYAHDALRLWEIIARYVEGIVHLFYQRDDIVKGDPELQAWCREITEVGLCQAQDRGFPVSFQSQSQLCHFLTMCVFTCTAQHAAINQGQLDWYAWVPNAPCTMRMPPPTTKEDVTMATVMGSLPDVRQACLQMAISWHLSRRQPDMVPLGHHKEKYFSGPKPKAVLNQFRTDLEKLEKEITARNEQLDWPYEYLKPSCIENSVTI
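150 nM 12hLO, 25 mM Hepes pH 7.0 + 0.01% Triton X-100; cpd preinc 15 min RT; 40 uM arachidonic acid, 30 min RT; Fe-XO 30 min; A573/A405 ratio as read-out.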
IMPase Li inh: membrane-permeable IMPase blocker, potentiated with lithium; AID 1457; CHO-M1 cells, IP1 TR-FRET (IP-One), carbachol + lithium; hit rate 0.35% among 210,000; Potency, µM (highest dose often 59.4 µM), for the others: at the highest dose activity, negative = IMPase inhibition, hits mostly inhibitors;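 note: IP1 builds up when IMPase is blocked and the TR-FRET signal falls; potency is the fitted concentration of half-maximal effect; plate controls were basal vehicle for no effect and high inhibitor control for full effect; nearly all actives have a fitted effect of over 50% in size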
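Lithium-sensitised IP1 accumulation assay; M1-expressing CHO cells treated 30 min at 37C with compound. Competitive antibody detection by time-resolved FRET followed a 10 min room-temperature lysis step.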
Active calls of the source: *; ? = inconclusive; · = no result given; ! = a repeat was not active; [ ] = remark or other dose. Unless noted, calls come from the whole dose curve; as a rule, active = well fitted curve in the direction sought with a large enough effect; inconclusive = small, poorly fitted or top-dose-only effect, or another doubt; inactive = no such curve, though single readings can be large; an effect the other way counts as inactive or inconclusive. Unless noted, % is set by controls: 0 for no effect and ±100 for the full control effect.

SMILES	NPSR antagonist	IMPase inh	ALDH1A1 inh	HPGD inh	ALOX12 inhib	IMPase Li inh
COC(=O)c1ccc(NC(=O)CSc2nnc(-c3ccncc3)n2N)cc1	-6%[46.1 µM]	?	25µM*	-26%	0%	-14%[38.3 µM]
O=C(Nc1ccccc1)C1=C[C@H](c2ccc3c(c2)OCO3)C[C@H](OCc2ccc(CO)cc2)O1	54%	·	28µM*	·	·	6%
CSC1=NCCN1S(=O)(=O)c1ccc2ccccc2c1	-10%	·	?	·	·	2%
Cc1cc(C)c(-n2nnnc2SCC(=O)c2cccs2)c(C)c1	51%	·	·	·	·	·
CCOc1ccc(OCc2ccc(C(=O)OCc3ccccn3)o2)cc1	-10%[46.1 µM]	4	?	25µM*	1%	8%[38.3 µM]
CCN(CC)C(=S)SCC(=O)Nc1ccc(F)cc1	-8%[46.1 µM]	1	?	18µM*	-3%	13%[38.3 µM]
O=C(O)C1C(C(=O)O)C(C(=O)O)C1C(=O)O (stereo not drawn)	·	·	7%[13.5 µM]	-7%	2%[11.4 µM]	0%
Cc1cc(C(=O)COc2ccc(C#N)cc2)c(C)n1-c1ccc2c(c1)OCO2	-24%	·	5%	-4%	-1%	13%
O=C(/C=C/c1ccc(O)c(O)c1)OC1C[C@](O)(C(=O)O)C[C@@H](O)[C@H]1O (stereo partly drawn)	·	·	24µM*!	-12%	-2%	12%
CCn1cc(/C=C/C(=O)Nc2ccn(Cc3c(F)c(F)cc(F)c3F)n2)cn1	-9%	·	?	?	-4%	-6%
CCCNC(=O)CN(C)S(=O)(=O)c1c(C)cc(C)cc1C	-3%[46.1 µM]	3	9%	2%	-1%	14%
Cc1cccc(N=Nc2c(C)nn(-c3ccccc3)c2N)c1C	-34%	·	-10%	16µM*	-27%	13%
O=C(c1cc(Br)ccc1Cl)N1CCCC1	7%	·	-2%	·	·	4%
O=C1NC(=S)SC1=C1CCCCCC1	-20%[7.67 µM]	5	7.1µM*	11µM*	?	5%[38.3 µM]
O=C(O)c1cc(-c2ccncc2)nc2ccc(S(=O)(=O)N3CCOCC3)cc12	-14%[46.1 µM]	3	7%	-8%	-5%	-16%[38.3 µM]
CC(C)NC(=S)N=Nc1c(O)[nH]c2ccc([N+](=O)[O-])cc12	-43%	·	10µM*	·	·	24%
Cc1ccsc1C1C2=C(CC(C)(C)CC2=O)Nc2ncnn21 (stereo not drawn)	-13%[46.1 µM]	-1	11µM*	?	-6%	22%[38.3 µM]
Nc1nonc1C(=O)NCCN=Cc1ccccc1O	1%[46.1 µM]	0	6%	-14%	2%	-6%[38.3 µM]
S=C(Nc1ccc(Nc2ccccc2)cc1)Nc1ccccn1	-41%	·	16µM*	·	·	14%
COc1ccc(C(=O)Cn2nnc(-c3ccccc3NC(=O)C3CCCCC3)n2)cc1	-17%[46.1 µM]	-1	0.28µM*	-13%	9%	38%[38.3 µM]
O=C(CNCCC1=CCCCC1)Nc1ccccc1N1CCCCC1	?	-3	9.5µM*	?	?	52%[38.3 µM]
CS(=O)(=O)N(CC(=O)N1CCN(c2ccccc2F)CC1)C1CCCCC1	-15%[46.1 µM]	5	7.9µM*	-20%	12%	20%[38.3 µM]
Cc1ccccc1CSCCC(=O)NCCC1=CCCCC1	0%	1	-37%	13µM*	-7%	11%
Cc1cc(Cl)c(OCCN2C(=O)NC(C)(C)C2=O)c(Br)c1	-9%[46.1 µM]	4	2%	-2%	-1%	-3%[38.3 µM]
CCOC(=O)C(C)(C)N(Cc1cccc(C)c1)S(=O)(=O)c1cccc([N+](=O)[O-])c1	-20%[46.1 µM]	10	18µM*	-9%	-1%	9%
Cc1ccc(NC2=C(Cl)C(=O)c3ccccc3C2=O)cc1	-29%[46.1 µM]	-6	4%	·	1%	·
O=C(C1CCC(CNc2c(N3CCCCC3)c(=O)c2=O)CC1)N1CCCC1 (stereo not drawn)	2%	·	·	·	·	·
COc1cc(C(c2sc3nc(C)nn3c2O)N2CCC3(CC2)OCCO3)cc(OC)c1OC (stereo not drawn)	4%[46.1 µM]	-8	18µM*	-6%	-5%	8%[38.3 µM]
